This is part of a sample that, as a whole, favours compounds with a hit. Of some 83,000 tested, about 20% had one in any assay.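 Each cell line was grown in a 96-well plate and treated with one concentration of compound for 48 hours. Values below 10 were considered active.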 Activity calls are given as the source filed them.
Columns and labels:
Experiment in all cases: NCI-60 one-dose screen, 48 h (100 = growth as untreated, 0 = no growth, -100 = all killed)
Conditions in all cases: 10 µM
SK-MEL-2 melanoma = system: SK-MEL-2 melanoma
EKVX NSCLC = system: EKVX NSCLC
SN12C renal = system: SN12C renal
UO-31 renal = system: UO-31 renal
TK-10 renal = system: TK-10 renal
ACHN renal = system: ACHN renal
CAKI-1 renal = system: CAKI-1 renal
A498 renal = system: A498 renal
CCRF-CEM leukemia = system: CCRF-CEM leukemia
MOLT-4 leukemia = system: MOLT-4 leukemia

Measured: growth

CC1OC2CC(=O)OC2C2=C1C(=O)c1c(O)c3c(c(O)c1C2=O)C1CC(O)C3(O)C(C)O1 (stereo not given)
active: SK-MEL-2 melanoma -55.7% | SN12C renal -33% | UO-31 renal 1.82% | TK-10 renal -16.6% | ACHN renal -16.2% | CAKI-1 renal 8.24% | A498 renal -18.1%
inactive: EKVX NSCLC 13.1% | CCRF-CEM leukemia 12%

Nc1cc(-c2ccc(Cl)cc2)nn1-c1nc2ccccc2nc1Cc1ccccc1
inactive: SK-MEL-2 melanoma 100% | EKVX NSCLC 78.6% | SN12C renal 94.1% | UO-31 renal 87% | TK-10 renal 99.2% | ACHN renal 103% | CAKI-1 renal 80.7%

Cc1ccc(C(=O)C2C(=O)C3CCC2C3)cc1 (stereo not given)
inactive: SK-MEL-2 melanoma 111% | EKVX NSCLC 98.5% | SN12C renal 97.3% | UO-31 renal 90.2% | TK-10 renal 111% | ACHN renal 100% | CAKI-1 renal 96.1% | A498 renal 109% | CCRF-CEM leukemia 96.3% | MOLT-4 leukemia 105%

Nc1ccc(CC[C@H]2CCC/C=C/[C@@H]3C[C@H](O)C[C@H]3[C@H](O)/C=C/C(=O)O2)cc1
inactive: ACHN renal 10%
active: SK-MEL-2 melanoma -25.9% | EKVX NSCLC 8.9% | SN12C renal 7.47% | UO-31 renal 2.24% | TK-10 renal -53.8% | CAKI-1 renal 7.49% | A498 renal -32.4% | CCRF-CEM leukemia -3.7% | MOLT-4 leukemia -18.8%

CN1CCN(CCCn2c(=O)c3sc4ncccc4c3n3nnc(-c4ccccc4)c23)CC1
active: SK-MEL-2 melanoma -10.7% | EKVX NSCLC 2.42% | UO-31 renal -74.5% | TK-10 renal -44.3% | ACHN renal -6.48% | CAKI-1 renal -39.2% | CCRF-CEM leukemia -14.7% | MOLT-4 leukemia -20%
inactive: SN12C renal 47.5% | A498 renal 64.6%

COc1cc2nc(SCC(=O)Nc3cc(OC)c(OC)c(OC)c3)n(Cc3ccccc3)c(=O)c2cc1OC
active: TK-10 renal -12.5% | A498 renal -8.93%
inactive: SK-MEL-2 melanoma 45.4% | EKVX NSCLC 75.5% | SN12C renal 69.1% | UO-31 renal 48.9% | ACHN renal 66.1% | CAKI-1 renal 84.8%

COc1cc(/C=C/c2cc(/C=C/c3ccc(O)c(OC)c3)[nH]c(=O)n2)ccc1O
inactive: SK-MEL-2 melanoma 81.1% | EKVX NSCLC 71.6% | SN12C renal 62.3% | UO-31 renal 54.2% | TK-10 renal 103% | ACHN renal 89.4% | CAKI-1 renal 88.6% | A498 renal 62.8% | CCRF-CEM leukemia 16.7% | MOLT-4 leukemia 36.3%

CCOC(=O)Cn1c(=O)c2sc3ncccc3c2n2nnc(-c3ccccc3)c12
inactive: SK-MEL-2 melanoma 103% | EKVX NSCLC 104% | SN12C renal 97.4% | UO-31 renal 60.2% | TK-10 renal 132% | ACHN renal 95.5% | CAKI-1 renal 93.4% | A498 renal 152% | CCRF-CEM leukemia 86.3% | MOLT-4 leukemia 89.6%

CCOC(=O)c1sc2ncnc(Nc3ccc(NC(=O)Nc4ccc(Cl)cc4)cc3)c2c1C
inactive: SK-MEL-2 melanoma 87.2% | EKVX NSCLC 74.4% | SN12C renal 60.5% | UO-31 renal 54.9% | TK-10 renal 89.4% | ACHN renal 64.4% | CAKI-1 renal 83.9%

COc1ccc2cc(-c3nc4ccccc4s3)c(Cl)nc2c1OC
inactive: SK-MEL-2 melanoma 95.8% | EKVX NSCLC 100% | SN12C renal 99.9% | UO-31 renal 64% | TK-10 renal 118% | ACHN renal 96.6% | CAKI-1 renal 94.5% | A498 renal 93.1% | CCRF-CEM leukemia 104% | MOLT-4 leukemia 92.7%

CC(=O)Nc1ccc2c(c1)C(=O)c1cccc(C(=O)O)c1-2
inactive: SK-MEL-2 melanoma 115% | EKVX NSCLC 107% | SN12C renal 109% | UO-31 renal 111% | TK-10 renal 116% | ACHN renal 105% | CAKI-1 renal 94.9% | A498 renal 120% | CCRF-CEM leukemia 103% | MOLT-4 leukemia 107%

OC(CNc1ccnc2cc(Cl)ccc12)CNC1CCCCC1 (stereo not given)
inactive: SK-MEL-2 melanoma 91.8% | EKVX NSCLC 88.1% | SN12C renal 85.9% | UO-31 renal 61.2% | TK-10 renal 96.1% | ACHN renal 81.8% | CAKI-1 renal 71.2% | A498 renal 59.6% | CCRF-CEM leukemia 80.5%

NC(CSC(c1ccccc1)(c1ccccc1)c1cccc2ccccc12)C(=O)O (stereo not given)
inactive: SK-MEL-2 melanoma 98.6% | EKVX NSCLC 88% | SN12C renal 82.7% | UO-31 renal 84.3% | TK-10 renal 115% | ACHN renal 97.4% | CAKI-1 renal 89.9% | A498 renal 100% | CCRF-CEM leukemia 86.2% | MOLT-4 leukemia 88.1%

CCOC(=O)C1=CSC2=NC3=C(CCC/C3=C\c3ccc(Cl)cc3)C(c3ccc(Cl)cc3)N12 (stereo not given)
inactive: SK-MEL-2 melanoma 106% | EKVX NSCLC 91.6% | SN12C renal 95% | UO-31 renal 95.2% | TK-10 renal 119% | ACHN renal 107% | CAKI-1 renal 103% | A498 renal 78.1% | CCRF-CEM leukemia 87.8% | MOLT-4 leukemia 82.2%

COc1cc(/C=C/c2cc(/C=C/c3ccc(O)c(OC)c3)n(C(=O)Nc3ccc(C)cc3)n2)ccc1O
inactive: EKVX NSCLC 20.3% | SN12C renal 18.3% | TK-10 renal 28.5% | ACHN renal 16.1%
active: SK-MEL-2 melanoma -14% | UO-31 renal 0.972% | CAKI-1 renal 8.65% | A498 renal -12% | CCRF-CEM leukemia 0.439% | MOLT-4 leukemia 0.114%

Cc1ccc(-n2nnnc2N)c(C)c1
inactive: SK-MEL-2 melanoma 114% | EKVX NSCLC 98.5% | SN12C renal 113% | UO-31 renal 94.6% | TK-10 renal 136% | ACHN renal 102% | CAKI-1 renal 94.5% | A498 renal 80% | CCRF-CEM leukemia 112% | MOLT-4 leukemia 109%

O=[N+]([O-])c1cccc(/C=N/NC(=S)NC23CC4CC(CC(C4)C2)C3)c1
inactive: SK-MEL-2 melanoma 96% | EKVX NSCLC 71.2% | SN12C renal 83.1% | UO-31 renal 89.9% | TK-10 renal 96.6% | ACHN renal 49.6% | CAKI-1 renal 89.9% | A498 renal 97.1% | CCRF-CEM leukemia 86.2% | MOLT-4 leukemia 96.3%

O=C1OC(C(Cl)(Cl)Cl)OC1C(Cl)(Cl)Cl (stereo not given)
inactive: SK-MEL-2 melanoma 102% | EKVX NSCLC 106% | SN12C renal 97.1% | UO-31 renal 89.4% | TK-10 renal 110% | ACHN renal 113% | CAKI-1 renal 113% | A498 renal 109% | CCRF-CEM leukemia 104%
active: MOLT-4 leukemia -10.8%

COc1ccc(/C(C#N)=C/c2cccc(OC)c2OC)cc1
inactive: SK-MEL-2 melanoma 77.1% | EKVX NSCLC 99.9% | SN12C renal 89.8% | UO-31 renal 78.1% | TK-10 renal 96.7% | ACHN renal 99% | CAKI-1 renal 74.7% | A498 renal 87.2% | CCRF-CEM leukemia 80.5% | MOLT-4 leukemia 82.8%

CCOC(=O)CC(S(=O)(=O)c1ccccc1)S(=O)(=O)c1ccccc1
inactive: SK-MEL-2 melanoma 97.4% | EKVX NSCLC 113% | SN12C renal 95.7% | UO-31 renal 72.4% | TK-10 renal 56.4% | ACHN renal 63.6% | CAKI-1 renal 90.1% | A498 renal 115% | CCRF-CEM leukemia 62.7% | MOLT-4 leukemia 87.1%

COc1ccc(NC(=O)C2CC3C=CC2C3)c([N+](=O)[O-])c1 (stereo not given)
inactive: SK-MEL-2 melanoma 104% | EKVX NSCLC 101% | SN12C renal 91.6% | UO-31 renal 92.4% | TK-10 renal 109% | ACHN renal 98.4% | CAKI-1 renal 92.6% | A498 renal 103% | CCRF-CEM leukemia 95.6% | MOLT-4 leukemia 86.8%

O=C(Nc1cc(Cl)cc2c1-c1ccc(Cl)cc1C2O)C(Cl)Cl (stereo not given)
inactive: SK-MEL-2 melanoma 110% | EKVX NSCLC 69% | SN12C renal 82.2% | UO-31 renal 74% | TK-10 renal 118% | ACHN renal 61.9% | CAKI-1 renal 67.5% | A498 renal 74.4% | CCRF-CEM leukemia 69.1% | MOLT-4 leukemia 78.8%

COc1ccc(/C=C2/SC(=S)NC2=O)c(OC)c1OC
inactive: SK-MEL-2 melanoma 87.4% | EKVX NSCLC 65.9% | SN12C renal 78.7% | UO-31 renal 42.5% | TK-10 renal 81.3% | ACHN renal 77.4% | CAKI-1 renal 64.3% | A498 renal 54.2% | CCRF-CEM leukemia 76.8% | MOLT-4 leukemia 90.1%

O=C(N/N=C/c1ccc(Cl)cc1)c1ccc(Cc2n[nH]c(=O)c3cccnc23)cc1
inactive: SK-MEL-2 melanoma 108% | EKVX NSCLC 105% | SN12C renal 100% | UO-31 renal 74.3% | TK-10 renal 107% | ACHN renal 102% | CAKI-1 renal 94.8% | A498 renal 131% | CCRF-CEM leukemia 107% | MOLT-4 leukemia 98.6%

COc1cc(/C=C/c2cc(/C=C/c3ccc(O)c(OC)c3)n(C(=O)Nc3ccccc3Cl)n2)ccc1O
active: SK-MEL-2 melanoma -12.3% | UO-31 renal -34.8% | CAKI-1 renal 7.29% | A498 renal -11.8% | CCRF-CEM leukemia -4.54% | MOLT-4 leukemia -4.57%
inactive: EKVX NSCLC 17.7% | SN12C renal 14.2% | TK-10 renal 16.1% | ACHN renal 12.8%

COc1ccc(C(=O)N/N=C/c2cc(C(F)(F)F)ccc2Cl)cc1
inactive: SK-MEL-2 melanoma 104% | EKVX NSCLC 75.7% | SN12C renal 93.6% | UO-31 renal 88.9% | TK-10 renal 107% | ACHN renal 108% | CAKI-1 renal 89.2% | A498 renal 67% | CCRF-CEM leukemia 103% | MOLT-4 leukemia 92.5%

Brc1ccc2c(c1)-c1ccccc1C1=NCCN12
active: SK-MEL-2 melanoma -39.7% | EKVX NSCLC -2.72% | SN12C renal -7.57% | UO-31 renal -16.6% | TK-10 renal -12.5% | ACHN renal -22.2% | CAKI-1 renal -5.84% | A498 renal -75.7% | CCRF-CEM leukemia -12% | MOLT-4 leukemia -7.7%
